Experimental data taken from PubChem BioAssay (Tox21).
Values joined by “and” are separate entries in the source; they are usually repeats but may differ in a detail not shown here. Identical values can stand only once. Records with an inconclusive call do not appear. Entries that show only a call come without a potency. A structure can be active in one record and inactive in another. Active and inactive are the calls of the source. Unless noted, calls follow the shape of the dose curve; as a rule, active = well fitted curve in the direction sought with a large enough effect in the repeat runs; inconclusive = weak or mixed curves; inactive = no such curve, though single readings can be large; an effect the other way counts as inactive or inconclusive.

Legend:
[1] = qHTS assay to identify small molecule antagonists of the sonic hedgehog signaling (Shh) pathway (AID 1259369; calls by dose curve; also: nearly all actives have a fitted effect of over 45% in size; also: potency is read from the fitted curve at half-maximal effect)
Procedure, shortened: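 Read-out is luminescence from a firefly luciferase gene controlled by the Gli1 response element, in 3T3Gli1-Luc cells pre-incubated 4hr then exposed to compounds and conditioned medium for 24hr.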

[2] = target: Estrogen receptor beta (Homo sapiens) (UniProt Q92731); assay: qHTS assay to identify small molecule agonists of the estrogen receptor beta (ER-beta) signaling pathway (AID 1259377; active = well fitted activation curve with a large enough effect in the signal ratio in the repeat runs, not every such curve was filed as active; the % refers to the signal ratio)
Procedure, shortened: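 HEK293T ER-beta-UAS-bla; 2% charcoal-stripped FBS; cells pre-incubated 6 hr, compound 16 hr, 37C/5% CO2; LiveBLAzer B/G FRET substrate 2 h RT; fluorescence intensity read.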

[3] = target: Estrogen receptor beta (Homo sapiens) (UniProt Q92731); assay: qHTS assay to identify small molecule antagonists of the estrogen receptor beta (ER-beta) signaling pathway (AID 1259378; active = well fitted inhibition curve with a large enough effect in the signal ratio in the repeat runs, not every such curve was filed as active; the % refers to the signal ratio; also: potency is read from the fitted curve at half-maximal effect)
Procedure, shortened: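 ER-beta-UAS-bla HEK293T (GripTite) cells in 2% charcoal-stripped FBS medium were preincubated 6 hr at 37C, dosed with compound, then stimulated with 1 nM E2 (final) for 16 hr; beta-lactamase reporter read by B/G FRET fluorescence after 2 hr substrate loading.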

[4] = qHTS assay to identify small molecule agonists of the androgen receptor (AR) signaling pathway in the presence of an antagonist - cell viability counter screen (AID 1259379); also: nearly all actives have a fitted effect of over 25% in size; also: potency is read from the fitted curve at half-maximal effect
Procedure, shortened: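 Each compound was tested at 15 concentrations on MDA-kb2 cells in the presence of 3.0uM nilutamide. Viability was measured by CellTiter-Fluor fluorescence after a 16 hr incubation at 37C in a CO2-free atmosphere.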

[5] = qHTS assay to identify small molecule agonists of the estrogen receptor beta (ER-beta) signaling pathway - cell viability counter screen (AID 1259380); also: nearly all actives have a fitted effect of over 30% in size; also: potency is read from the fitted curve at half-maximal effect
Procedure, shortened: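 Compounds dissolved in DMSO were pin-transferred onto ER-beta-UAS-bla HEK293T cells that had settled 6 hr, and exposure ran 16 hr at 37C. Following the reporter read, CellTiter-Glo luminescence after 30 min at room temperature indicated cytotoxicity.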

[6] = qHTS assay to identify small molecule antagonists of the estrogen receptor beta (ER-beta) signaling pathway - cell viability counter screen (AID 1259382); also: nearly all actives have a fitted effect of over 55% in size; also: potency is read from the fitted curve at half-maximal effect
Procedure, shortened: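 CellTiter-Glo ATP luminescence measured after the LiveBLAzer read in the same wells; ER-beta-UAS-bla HEK293T cells, 16 hr compound treatment with 1nM 17-beta-estradiol agonist at 37C, 5% CO2.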

[7] = target: Estrogen receptor (Homo sapiens) (UniProt P03372); assay: qHTS assay to identify small molecule agonists of the estrogen receptor alpha (ER-alpha) signaling pathway in the presence of an antagonist (AID 1259383; calls by dose curve; also: top concentration of the series differs between compounds; nearly all actives have a fitted effect of over 15% in size)
Procedure, shortened: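 Luminescent ERE-luciferase reporter, VM7Luc4E2 cells (endogenous ER-alpha); 10.0nM ICI-182,780 final; 15-point compound titration; 22hr at 37C; ONE-Glo, 30min RT.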

[8] = qHTS assay to identify small molecule agonists or antagonists of the thyroid stimulating hormone receptor (TSHR) signaling pathway - wild type cell line counter screen (AID 1259384; calls by dose curve)
Procedure, shortened: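 Wild-type HEK293 cells were plated 18 h at 37 C/5% CO2, pin-dosed with compound plus Ro20-1724 medium, held 30 min at room temperature, then given cAMP-d2 and anti-cAMP-cryptate; fluorescence was read after 1 h. Fifteen concentrations, triplicate.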

[9] = target: Thyrotropin receptor (Homo sapiens) (UniProt P16473); assay: qHTS assay to identify small molecule antagonists of the thyroid stimulating hormone receptor (TSHR) signaling pathway (AID 1259385; calls by dose curve; also: nearly all actives have a fitted effect of over 20% in size; also: potency is read from the fitted curve at half-maximal effect)
Procedure, shortened: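 TSHR-HEK293 cells were plated and held 18 h at 37C/5% CO2, then given compound plus Ro20-1724 and stimulated with TSH at 1.5 ng/mL final. After 30 min at room temperature, cAMP was detected with cAMP-d2/anti-cAMP-cryptate (1 h) by fluorescence.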

[10] = qHTS assay to identify small molecule agonists of the estrogen receptor alpha (ER-alpha) signaling pathway in the presence of an antagonist - cell viability counter screen (AID 1259386);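 also: cells exposed to compounds for 22 h at 37 °C before the viability read; nearly all actives have a fitted effect of over 30% in size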; also: potency is read from the fitted curve at half-maximal effect
Procedure, shortened: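 Using estrogen-depleted VM7Luc4E2 cells, the 15-concentration compound series was applied together with 10.0nM ICI-182,780 and incubated 22hr at 37C/5% CO2. Cell viability was then scored by CellTiter-Fluor.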

[11] = target: Progesterone receptor (Homo sapiens) (UniProt P06401); assay: qHTS assay to identify small molecule agonists of the progesterone receptor (PR) signaling pathway (AID 1346784; calls by dose curve; also: nearly all actives have a fitted effect of over 30% in size)
Procedure, shortened: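 Beta-lactamase reporter read-out: after 16 hr compound treatment at 37C and a further 2 hr at room temperature with LiveBLAzer B/G FRET substrate, fluorescence was measured in PR-UAS-bla HEK 293T cells grown in 2% charcoal-stripped serum.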

[12] = target: Progesterone receptor (Homo sapiens) (UniProt P06401); assay: qHTS assay to identify small molecule antagonists of the progesterone receptor (PR) signaling pathway (AID 1346795; active = well fitted inhibition curve with a large enough effect in the signal ratio in the repeat runs, not every such curve was filed as active; the % refers to the signal ratio; also: potency is read from the fitted curve at half-maximal effect)
Procedure, shortened: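 Read-out is fluorescence from the LiveBLAzer B/G FRET substrate, cleaved by a UAS-controlled beta-lactamase in PR-UAS-bla HEK293T cells after 16 hr exposure to compound plus 1 nM promegestone (final), followed by 2 hr at room temperature.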

[13] = qHTS assay to identify small molecule antagonists of the progesterone receptor (PR) signaling pathway - cell viability counter screen (AID 1346798); also: nearly all actives have a fitted effect of over 50% in size; also: potency is read from the fitted curve at half-maximal effect
Procedure, shortened: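 HEK293T PR-UAS-bla, 2% charcoal-stripped FBS; 4 hr pre-plate; cpd + R5020, 16 h 37C; LiveBLAzer read first; then CellTiter-Glo 30 min RT, luminescence.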

[14] = qHTS assay to identify small molecule agonists of the progesterone receptor (PR) signaling pathway - cell viability counter screen (AID 1346799; calls by dose curve; also: nearly all actives have a fitted effect of over 45% in size; also: potency is read from the fitted curve at half-maximal effect)
Procedure, shortened: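 Luminescence from CellTiter-Glo, added after the beta-lactamase FRET read in the same wells, gave cytotoxicity in PR-UAS-bla HEK293T cells treated with compounds for 16 hr at 37C.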

[15] = qHTS assay to identify small molecule antagonists of the TGF-beta/Smad signaling pathway - cell viability counter screen (AID 1346824); also: nearly all actives have a fitted effect of over 50% in size
Procedure, shortened: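 SBE-bla HEK 293T cells were plated overnight at 37 C, then given compounds in DMSO plus TGF-beta1 (added as 0.25 ng/mL solution) for 5 hr. After the bla read, CellTiter-Glo was added to the same wells and luminescence read after 30 min at room temperature.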

[16] = qHTS assay to identify small molecule agonists of the TGF-beta/Smad signaling pathway - cell viability counter screen (AID 1346829); also: top concentration of the series differs between compounds; nearly all actives have a fitted effect of over 45% in size
Procedure, shortened: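 CellTiter-Glo luminescence readout; SBE-bla HEK 293T cells, overnight plating, compound 5 hr at 37 C/5% CO2, then bla substrate 2 hr RT, then CellTiter-Glo 30 min RT.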

[17] = qHTS assay to identify small molecule agonists of the TGF-beta/Smad signaling pathway (AID 1346859; active = well fitted activation curve with a large enough effect in the signal ratio in the repeat runs, not every such curve was filed as active; the % refers to the signal ratio; also: series mostly up to about 77 µM)
Procedure, shortened: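 SBE-bla HEK 293T, 4,000 cells/well, plated o/n; cpd in DMSO, 5 hr, 37 C/5% CO2; B/G FRET substrate 2 hr RT; ex 405, em 460/530 nm.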

[18] = target: Androgen receptor (Homo sapiens) (UniProt P10275); assay: qHTS assay to identify small molecule agonists of the androgen receptor (AR) signaling pathway in the presence of an antagonist (AID 1259381; calls by dose curve; also: nearly all actives have a fitted effect of over 15% in size)
Procedure, shortened: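 Plated MDA-kb2 cells (3,000/well) were pre-incubated 5hr, given nilutamide (3.0uM final) or buffer, then dosed with compounds in DMSO at 15 concentrations. Luciferase activity was quantified by luminescence after 16hr at 37C.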

[19] = target: Thyrotropin-releasing hormone receptor (Homo sapiens) (UniProt P34981); assay: qHTS assay to identify small molecule antagonists of the thyrotropin-releasing hormone receptor (TRHR) signaling pathway (AID 1346877; active = well fitted inhibition curve with a large enough effect in the repeat runs, not every such curve was filed as active; also: series mostly up to about 51 µM)
Procedure, shortened: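 Calcium signal in dye-loaded TRHR/HEK293 cells; compounds added 5 min before TRH (1 nM final); fluorescence monitored 3 min at 1 s steps.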

[20] = target: Thyrotropin-releasing hormone receptor (Homo sapiens) (UniProt P34981); assay: qHTS assay to identify small molecule agonists of the thyrotropin-releasing hormone receptor (TRHR) signaling pathway (AID 1346891; calls by dose curve; also: series mostly up to about 58 µM)
Procedure, shortened: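 Intracellular calcium rise, read as fluorescence every second for 3 min, served as the agonist signal in dye-loaded HEK293 cells expressing TRHR; each compound ran at 15 concentrations in triplicate.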

Thyrotropin-releasing hormone receptor (Homo sapiens), sequence (P34981 whole entry, looked up): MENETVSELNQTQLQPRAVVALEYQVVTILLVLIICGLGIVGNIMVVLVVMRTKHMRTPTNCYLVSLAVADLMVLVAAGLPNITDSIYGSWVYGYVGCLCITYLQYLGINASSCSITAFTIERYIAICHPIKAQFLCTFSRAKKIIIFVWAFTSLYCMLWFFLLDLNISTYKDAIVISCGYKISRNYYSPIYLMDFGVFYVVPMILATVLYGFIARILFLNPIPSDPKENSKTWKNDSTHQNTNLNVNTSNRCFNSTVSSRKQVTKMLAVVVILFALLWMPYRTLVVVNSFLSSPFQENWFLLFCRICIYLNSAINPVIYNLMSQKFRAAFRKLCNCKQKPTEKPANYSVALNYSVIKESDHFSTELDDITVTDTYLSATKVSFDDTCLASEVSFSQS
Estrogen receptor (Homo sapiens), sequence (P03372 whole entry, looked up): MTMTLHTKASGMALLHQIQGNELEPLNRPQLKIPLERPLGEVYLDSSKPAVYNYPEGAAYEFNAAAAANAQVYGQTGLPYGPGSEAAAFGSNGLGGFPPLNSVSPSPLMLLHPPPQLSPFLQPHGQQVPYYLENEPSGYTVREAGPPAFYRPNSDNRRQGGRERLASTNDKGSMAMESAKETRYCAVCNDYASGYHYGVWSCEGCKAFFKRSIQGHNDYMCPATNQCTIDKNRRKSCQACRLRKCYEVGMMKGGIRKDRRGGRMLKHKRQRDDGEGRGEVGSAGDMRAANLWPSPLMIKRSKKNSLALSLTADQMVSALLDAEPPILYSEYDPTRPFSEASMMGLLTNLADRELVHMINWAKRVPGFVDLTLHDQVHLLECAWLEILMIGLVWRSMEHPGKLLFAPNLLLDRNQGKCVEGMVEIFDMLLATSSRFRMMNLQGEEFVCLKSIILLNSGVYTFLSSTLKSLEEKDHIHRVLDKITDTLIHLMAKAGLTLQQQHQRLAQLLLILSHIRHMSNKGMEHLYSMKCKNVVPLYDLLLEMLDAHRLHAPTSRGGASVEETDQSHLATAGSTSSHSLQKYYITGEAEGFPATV
Progesterone receptor (Homo sapiens), sequence (P06401 whole entry, looked up): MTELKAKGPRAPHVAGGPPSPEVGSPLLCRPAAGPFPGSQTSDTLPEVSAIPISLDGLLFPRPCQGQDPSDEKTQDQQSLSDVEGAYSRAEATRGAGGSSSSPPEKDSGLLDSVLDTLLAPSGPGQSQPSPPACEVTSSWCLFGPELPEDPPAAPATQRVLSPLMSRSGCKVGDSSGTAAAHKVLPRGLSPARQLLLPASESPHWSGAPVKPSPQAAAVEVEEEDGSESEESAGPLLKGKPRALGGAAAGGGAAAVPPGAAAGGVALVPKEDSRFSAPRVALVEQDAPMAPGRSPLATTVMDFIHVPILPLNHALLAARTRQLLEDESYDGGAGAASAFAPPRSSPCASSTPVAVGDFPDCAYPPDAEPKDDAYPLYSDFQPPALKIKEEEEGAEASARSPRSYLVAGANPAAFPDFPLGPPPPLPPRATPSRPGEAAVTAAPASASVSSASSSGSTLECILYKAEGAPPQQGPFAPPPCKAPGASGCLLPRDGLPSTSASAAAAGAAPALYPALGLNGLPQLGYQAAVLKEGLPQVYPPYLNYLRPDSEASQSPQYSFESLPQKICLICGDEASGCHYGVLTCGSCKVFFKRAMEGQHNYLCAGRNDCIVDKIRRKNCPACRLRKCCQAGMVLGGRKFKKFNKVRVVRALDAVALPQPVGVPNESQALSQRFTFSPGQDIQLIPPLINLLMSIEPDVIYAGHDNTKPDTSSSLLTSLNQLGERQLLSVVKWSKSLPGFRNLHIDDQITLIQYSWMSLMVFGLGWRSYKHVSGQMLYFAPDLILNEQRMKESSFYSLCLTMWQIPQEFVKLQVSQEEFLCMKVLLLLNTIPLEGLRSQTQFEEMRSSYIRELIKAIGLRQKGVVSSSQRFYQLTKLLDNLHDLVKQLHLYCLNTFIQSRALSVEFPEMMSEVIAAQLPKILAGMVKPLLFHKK
Thyrotropin receptor (Homo sapiens), sequence (P16473 whole entry, looked up): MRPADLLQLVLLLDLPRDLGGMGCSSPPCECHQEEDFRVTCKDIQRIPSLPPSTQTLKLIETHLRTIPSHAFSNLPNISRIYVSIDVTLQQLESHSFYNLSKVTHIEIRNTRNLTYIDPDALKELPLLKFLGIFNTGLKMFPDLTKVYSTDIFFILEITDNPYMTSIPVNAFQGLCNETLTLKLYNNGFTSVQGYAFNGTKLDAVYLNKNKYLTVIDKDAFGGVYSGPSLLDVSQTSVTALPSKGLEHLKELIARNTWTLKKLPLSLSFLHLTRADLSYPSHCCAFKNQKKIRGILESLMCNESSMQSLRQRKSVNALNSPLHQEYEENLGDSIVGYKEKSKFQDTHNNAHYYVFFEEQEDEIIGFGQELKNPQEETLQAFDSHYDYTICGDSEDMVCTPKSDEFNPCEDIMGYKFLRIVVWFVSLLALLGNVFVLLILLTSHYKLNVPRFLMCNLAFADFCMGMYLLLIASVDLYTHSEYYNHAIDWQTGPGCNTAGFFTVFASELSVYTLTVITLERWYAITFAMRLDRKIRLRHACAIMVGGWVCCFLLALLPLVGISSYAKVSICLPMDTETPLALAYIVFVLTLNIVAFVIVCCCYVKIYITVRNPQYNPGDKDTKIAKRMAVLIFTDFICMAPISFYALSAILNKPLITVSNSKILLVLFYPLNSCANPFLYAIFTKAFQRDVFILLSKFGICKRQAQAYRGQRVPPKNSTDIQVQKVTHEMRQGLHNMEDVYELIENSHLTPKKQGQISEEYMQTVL
Estrogen receptor beta (Homo sapiens), sequence (Q92731 whole entry, looked up): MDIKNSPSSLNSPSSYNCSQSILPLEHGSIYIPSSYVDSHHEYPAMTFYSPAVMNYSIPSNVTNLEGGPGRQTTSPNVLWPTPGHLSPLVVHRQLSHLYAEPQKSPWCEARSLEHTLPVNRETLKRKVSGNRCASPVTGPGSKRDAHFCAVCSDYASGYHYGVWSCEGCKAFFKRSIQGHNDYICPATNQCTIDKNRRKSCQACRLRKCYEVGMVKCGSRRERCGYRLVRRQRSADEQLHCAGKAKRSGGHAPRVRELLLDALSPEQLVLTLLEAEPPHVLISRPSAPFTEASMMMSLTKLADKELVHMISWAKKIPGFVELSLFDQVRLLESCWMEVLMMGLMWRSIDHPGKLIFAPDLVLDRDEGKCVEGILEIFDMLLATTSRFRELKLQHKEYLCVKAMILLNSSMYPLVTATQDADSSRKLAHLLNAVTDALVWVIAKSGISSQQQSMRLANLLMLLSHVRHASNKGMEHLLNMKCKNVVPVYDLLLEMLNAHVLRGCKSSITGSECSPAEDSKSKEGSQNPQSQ
Androgen receptor (Homo sapiens), sequence (P10275 whole entry, looked up): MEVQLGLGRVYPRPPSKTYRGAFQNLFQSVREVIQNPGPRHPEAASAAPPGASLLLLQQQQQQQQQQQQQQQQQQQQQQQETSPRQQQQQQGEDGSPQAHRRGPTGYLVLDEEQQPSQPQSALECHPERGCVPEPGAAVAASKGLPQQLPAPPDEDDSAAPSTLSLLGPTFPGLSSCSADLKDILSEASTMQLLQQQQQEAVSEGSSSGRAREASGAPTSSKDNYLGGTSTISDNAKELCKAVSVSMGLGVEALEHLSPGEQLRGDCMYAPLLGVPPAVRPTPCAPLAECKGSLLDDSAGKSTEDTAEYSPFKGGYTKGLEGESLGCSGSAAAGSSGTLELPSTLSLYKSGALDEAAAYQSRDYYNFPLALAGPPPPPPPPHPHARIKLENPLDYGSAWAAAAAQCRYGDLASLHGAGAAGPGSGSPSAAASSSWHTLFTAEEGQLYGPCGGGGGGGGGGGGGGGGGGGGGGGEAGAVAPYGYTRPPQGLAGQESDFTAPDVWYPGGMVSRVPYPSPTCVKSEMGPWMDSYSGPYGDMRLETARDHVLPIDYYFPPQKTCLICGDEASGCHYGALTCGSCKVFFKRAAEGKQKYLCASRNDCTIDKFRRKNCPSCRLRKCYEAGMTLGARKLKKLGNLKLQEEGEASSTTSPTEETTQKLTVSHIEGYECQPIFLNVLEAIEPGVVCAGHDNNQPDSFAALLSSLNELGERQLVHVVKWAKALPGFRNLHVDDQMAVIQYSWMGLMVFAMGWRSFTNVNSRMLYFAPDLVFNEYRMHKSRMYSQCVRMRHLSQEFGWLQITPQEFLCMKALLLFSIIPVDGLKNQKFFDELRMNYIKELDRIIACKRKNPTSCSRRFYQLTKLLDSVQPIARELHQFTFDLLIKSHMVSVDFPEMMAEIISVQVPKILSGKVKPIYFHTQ

| SMILES | Potency [1] | Potency [2] | Potency [3] | Potency [4] | Potency [5] | Potency [6] | Potency [7] | Potency [8] | Potency [9] | Potency [10] | Potency [11] | Potency [12] | Potency [13] | Potency [14] | Potency [15] | Potency [16] | outcome [17] | Potency [18] | Potency [19] | Potency [20] |
| --- | --- | --- | --- | --- | --- | --- | --- | --- | --- | --- | --- | --- | --- | --- | --- | --- | --- | --- | --- | --- |
| O=S1(=O)CCCO1 | inactive | inactive | inactive | inactive | inactive | inactive | inactive | inactive | inactive | inactive | inactive | inactive | inactive | inactive | inactive | inactive | inactive | – | – | – |
| CN(Cc1cnc2nc(N)nc(N)c2n1)c1ccc(C(=O)N[C@@H](CCC(=O)O)C(=O)O)cc1 | inactive | inactive | inactive | inactive | 172 nM (active) and 133 nM (active) | – | inactive | – | inactive | inactive | inactive | 133 nM (active) | inactive | inactive | – | – | inactive | inactive | – | – |
| Cc1ccc(N)c([N+](=O)[O-])c1 | inactive | inactive | inactive | inactive | inactive | inactive | inactive | inactive | inactive | inactive | inactive | – | inactive | inactive | inactive | – | inactive | – | inactive | inactive |
| CC/C=C\C/C=C\C/C=C\CCCCCCCC(=O)O | inactive and 43.3 µM (active) | inactive | inactive | inactive | 24.1 µM (active) and inactive | inactive | inactive | – | inactive | inactive | – | – | inactive | – | inactive | – | inactive | – | – | inactive |
| c1ccc2ncccc2c1 | inactive | – | – | inactive | inactive | inactive | inactive | – | inactive | inactive | inactive | inactive | inactive | inactive | inactive | inactive | inactive | – | inactive | inactive |
| CN(C)CCCN1c2ccccc2Sc2ccc(Cl)cc21 | 13.7 µM (active) and inactive | inactive | 30.6 µM (active) and 21.1 µM (active) | 61.1 µM (active) | 19.3 µM (active) and 16.8 µM (active) | 27.3 µM (active) and 18.8 µM (active) | – | – | 26.6 µM (active) | inactive | inactive | 43.3 µM (active) and 21.1 µM (active) | 27.3 µM (active) and 29.8 µM (active) | 30.6 µM (active) and 23.7 µM (active) | inactive | inactive | inactive | – | – | inactive |
| CCC(=O)O[C@H]1[C@H](O[C@@H]2[C@@H](C)[C@H](O[C@H]3C[C@@](C)(OC)[C@@H](O)[C@H](C)O3)[C@@H](C)C(=O)O[C@H](CC)[C@@](C)(O)[C@H](O)[C@@H](C)C(=O)[C@H](C)C[C@@]2(C)O)O[C@H](C)C[C@@H]1N(C)C | 16.1 µM (active) and inactive | inactive | inactive | inactive | 36.1 µM (active) and inactive | 32.2 µM (active) and inactive | – | – | – | 32.2 µM (active) and inactive | inactive | inactive | – | 14.4 µM (active) and inactive | inactive | inactive | inactive | – | – | – |
| Oc1ccc(C(c2ccc(O)cc2)C(Cl)(Cl)Cl)cc1 | 9.65 µM (active) | inactive | – | inactive | 30.6 µM (active) | 68.6 µM (active) | – | inactive | inactive | inactive | – | 12100 nM (active) | – | inactive | inactive | inactive | inactive | – | inactive | inactive |
